# Screen size: about 370,000 compounds; about 2,300 (0.62%) were called active. This is one part of a sample in which actives are shown more often than they occur.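 Rule for the calls: active = inhibition above a per-campaign cutoff equal to the mean of compounds falling between control-based bounds plus 3 SD (cut at about 20% in these data); inactive = the rest.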
# Target: Disintegrin and metalloproteinase domain-containing protein 10 (Homo sapiens) (UniProt O14672)
# Assay: human ADAM10 inhibitors, primary screen, biochemical, QFRET, HTS (AID 720582);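 note: 0% = DMSO wells while the 100% control is not disclosed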
# Settings: recombinant ADAM10, EDANS/DABCYL FRET peptide cleavage, 3 h; at 7 µM; active compounds read high
# Disintegrin and metalloproteinase domain-containing protein 10 (Homo sapiens), sequence (O14672 214-748 limits assumed): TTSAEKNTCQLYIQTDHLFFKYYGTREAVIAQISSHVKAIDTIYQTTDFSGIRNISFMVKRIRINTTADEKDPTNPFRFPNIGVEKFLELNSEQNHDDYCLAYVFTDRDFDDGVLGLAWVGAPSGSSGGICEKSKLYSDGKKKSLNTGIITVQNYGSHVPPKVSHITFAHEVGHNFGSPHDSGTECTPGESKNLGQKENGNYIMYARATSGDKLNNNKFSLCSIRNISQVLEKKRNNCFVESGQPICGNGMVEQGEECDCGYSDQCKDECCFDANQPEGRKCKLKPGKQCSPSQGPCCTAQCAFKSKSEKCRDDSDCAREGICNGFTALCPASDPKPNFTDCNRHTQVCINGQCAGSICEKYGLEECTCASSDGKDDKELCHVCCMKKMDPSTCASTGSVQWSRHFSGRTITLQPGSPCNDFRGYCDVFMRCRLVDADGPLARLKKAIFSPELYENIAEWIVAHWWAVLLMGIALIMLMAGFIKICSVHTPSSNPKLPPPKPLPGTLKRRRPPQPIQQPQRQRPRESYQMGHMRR
row,Compound,inhibition
1,O=C(OCc1ccc(-c2ccccc2)cc1)c1cccc(O)c1,23.1% (active)
2,Oc1ccc(/C=C/c2c(F)cccc2F)c2cccnc12,5.02% (inactive)
3,O=C(CSc1nnc(-c2ccccn2)n1-c1ccccc1)Nc1ccc2cn[nH]c2c1,1.78% (inactive)
4,O=C1[C@H]2[C@@H](c3ccc(C(F)(F)F)cc3)N[C@]3(CCCN(Cc4ccc(Br)cc4)C3=O)[C@H]2C(=O)N1Cc1ccccc1,36.9% (active)
5,CCOC(=O)Cn1c(SC)nc2sc3c(c2c1=O)CC(C)(C)OC3,-52.7% (inactive)
6,O=C(c1cccs1)n1nc(NCc2ccccc2)nc1NCc1ccccc1,-4.16% (inactive)
7,COC(=O)[C@]12C[C@H](CC(=O)NCc3ccccc3)C(=O)N(CCc3ccc(OC)c(OC)c3)C1=C[C@H](C(C)(C)C)O[C@@H]2C,10.1% (inactive)
8,COC(=O)C1CN(CCc2ccccc2)CCS(=O)(=O)N1Cc1ccc(F)cc1 (stereo not drawn),-11.1% (inactive)
9,C=CCOc1ccc(/C=N/n2cncn2)cc1OC,-13.5% (inactive)
10,N#Cc1cccc(C(=O)NCC2CCN(C(=O)C(=O)c3cc4ccccc4o3)CC2)c1,1.47% (inactive)
11,CCCCCc1c(-c2ccc(OC)c(OC)c2)ncn1CCc1ccccc1OC,22.3% (active)
12,CC(C)(C)OC(=O)N1CCC(NC(=O)c2[nH]cnc2C(=O)N[C@@H](Cc2ccccc2)C(=O)OCc2ccccc2)CC1,26.5% (active)
13,Cc1ccc(S(=O)(=O)c2c(COC(=O)c3cccc(Cl)c3)c(-c3ccccc3)nn2C)cc1,4.59% (inactive)
14,S=c1[nH]ccn1-c1ccc(Cl)cc1,-2.53% (inactive)
15,O=C(CN(CC1CCCO1)C(=O)CNS(=O)(=O)c1ccc(Cl)cc1)NCc1ccccc1 (stereo not drawn),3.32% (inactive)
16,O=C(NC1CCC1)c1ccc(C#CC2CC2)cn1,-7.03% (inactive)
17,O=S1(=O)c2ccc(Br)cc2OC[C@H](Cc2ccccc2)N1Cc1cn(Cc2ccccc2)nn1,-9.49% (inactive)
18,Cc1cnc(C(=O)OCc2c(C)cc(C(C)(C)C)cc2C)cn1,21.7% (active)
19,CCC[C@H]1C(=O)CC[C@@]23CCCN2C(=O)CCC[C@@H]13,-1.01% (inactive)
20,CCOC(=O)[C@]12CCCC=C1N(Cc1ccc(OC)cc1)C(=O)[C@@H]2CC(=O)N1CCOCC1,0.19% (inactive)
21,COc1cccc(C2CC(c3cccs3)=NN2C(=O)CSC2=NCCS2)c1OC (stereo not drawn),-3.83% (inactive)
22,Oc1c(Cl)cc(Cl)c(Cl)c1Cc1c(O)c(Cl)cc(Cl)c1Cl,36.2% (active)
23,CCOC(=O)C1CCN(C(=O)C(C)(C)NC(=O)Nc2ccc(F)c(F)c2)CC1,6.44% (inactive)
24,CC(=O)Nc1ccc(NC(=O)CSCc2cnn(-c3ccccc3)c2-n2cccc2)cc1,-1.8% (inactive)
25,C=CCC[C@H](Cc1ccc(F)cc1)C(=O)OC[C@@H](NC(=O)[C@@H](CC=C)CC(=O)N[C@H](CO)Cc1ccccc1)C(C)(C)C,8.16% (inactive)
26,CNC(=O)c1[nH]cnc1C(=O)N[C@@H](CC(C)C)C(=O)OC(C)(C)C,1.72% (inactive)
27,Cc1ccc(NC(=O)c2cc(C)nn2-c2ccccc2)c(C)c1,1.23% (inactive)

row,Compound,inhibition
1,O=S1(=O)c2c(cccc2N2CCSCC2)Oc2ccccc2CN1Cc1cn(Cc2ccc(F)cc2)nn1,-1.57% (inactive)
2,CN1[C@H](Cc2ccccc2)COc2cccc(N3CCSCC3)c2S1(=O)=O,-1.57% (inactive)
3,COC(=O)CC1CCc2cc(C)cc(C(CC(C)C)NC(=O)[C@H](CC(C)C)NC(=O)OCc3ccccc3)c2O1 (stereo partly drawn),-2.1% (inactive)
4,CSc1ccc(C#N)cc1NC(=O)c1ccc(Cl)cc1,7.58% (inactive)
5,CCOC(=O)N1CCN(C(=O)C[C@@H]2C(=O)N(CCc3ccc(Cl)cc3)C3=CCCC[C@]32C(=O)OCC)CC1,1.06% (inactive)
6,COC(=O)[C@]12C[C@H](CC(=O)NCc3ccccc3)C(=O)N(CCC3=CCCCC3)C1=C[C@H](C(C)C)O[C@@H]2C1CC1,15.1% (inactive)
7,O=C(NCc1ccccc1)c1onc(CSc2ccncc2)c1C(=O)NCc1ccccc1,6.67% (inactive)
8,Cc1cccc(CCNS(=O)(=O)c2ccc3c(c2)NC(=O)CO3)c1,0.59% (inactive)
9,Cc1cccc(C(=O)N2CCc3c([nH]c4ccccc34)C2CC(C)C)n1 (stereo not drawn),-15.2% (inactive)
10,C=CCC[C@H](Cc1ccc(F)cc1)C(=O)OC[C@@H](Cc1c[nH]c2ccccc12)NC(=O)[C@H](CC=C)CC(=O)N[C@H](CO)Cc1ccccc1,0.78% (inactive)
11,C[C@@]12C(=O)N(c3cccc(Br)c3)C(=O)N1[C@H](c1ccc(Cl)cc1)[C@@H]1C(=O)N(C3CCCCC3)C(=O)[C@@H]12,31.7% (active)
12,COc1ccc([C@H]2CC(=O)C=C(c3ccc(OC(F)(F)F)cc3)C2)cc1OC,21% (active)
13,CN(C)c1ccc(NC(=O)NC2CCCCN(Cc3ccc(Cl)cc3)C2=O)cc1 (stereo not drawn),8.78% (inactive)
14,COc1ccc(CN(CCN2CCOCC2)C(=O)c2ccc(C)cc2)cc1OC,-9.63% (inactive)
15,CC12C(=O)N(c3ccccc3)C(=O)C1C(c1ccccc1)N1CCCN12 (stereo not drawn),-2% (inactive)
16,COc1ccc(C(=O)COC(=O)c2c(C)noc2C)cc1Cl,3.87% (inactive)
17,CCOC(=O)[C@@]12CN(C(=O)OC(C)(C)C)CC=C1N(Cc1ccc(OC)cc1)C(=O)[C@H]2CC(=O)NCc1ccc(OC)c(OC)c1,1.76% (inactive)
18,FC(F)(F)c1cccc(NC(=S)OC2CCC23CCC(c2ccccc2)CC3)c1 (stereo not drawn),10.3% (inactive)
19,Clc1ccc(-n2c(SC/C=C/c3ccccc3)nnc2-c2ccco2)cc1,15.1% (inactive)
20,C=CC[C@H](CC(=O)N(CCO)Cc1ccccc1)C(=O)N[C@@H](COC(=O)[C@@H](CC=C)Cc1ccc(F)cc1)Cc1ccccc1,28% (active)
21,COc1cc(/C=C2/SC(=S)N(Cc3ccccc3)C2=O)cc(OC)c1O,20.6% (active)
22,O=C(C1CCCN1S(=O)(=O)c1ccccc1)N1CCc2ccccc2C1 (stereo not drawn),5.1% (inactive)
23,COC(=O)c1cccc(Cn2ccc3ccc(-c4ccc5ccn(C(=O)c6ccccc6C)c5c4)cc32)c1,-41.7% (inactive)
24,CCOC(=O)c1ccc(NC(=O)c2nc[nH]c2C(=O)N[C@@H](CCCCNC(=O)OC(C)(C)C)C(=O)OC(C)(C)C)cc1,-1.17% (inactive)
25,S=c1[nH]nc(CSCc2ccc(Cl)cc2Cl)n1-c1ccccc1,15.5% (inactive)
26,C=CCN1C(=O)[C@@H](CC(=O)NCC2CCCCC2)[C@]2(C(=O)OC)CCCCC=C12,5.05% (inactive)
